Test [1] deals with ATP-dependent translocase ABCB1 (Homo sapiens) (UniProt P08183). Briefly: MDR1 (ABCB1) efflux transporter inhibition, cell-based (AID 377; in the data active = fluorescence slope change above about 50%). Conditions: MDR1-expressing cells, fluorescent substrate accumulation slope; stronger effect = higher value; concentration not given here.
Test [2] in a line: polyglutamine-triggered caspase-3 activation inhibitors, cell-based (AID 1583). To be noted: polyglutamine-induced caspase-3 activation, cell assay; stronger effect = higher value;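 tested at 10 µM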.
Test [3] in a line: suppressors of polyQ aggregation in yeast, 75Q-TubU reporter (AID 1593). To be noted: Yeast 75Q polyglutamine aggregation reporter.
The nature of test [4]: rescue of polyQ-huntingtin neuronal dysfunction in worms, whole organism, C. elegans mechanosensory neurons, N-terminal huntingtin (AID 1599). Conditions: touch response, stronger effect = higher value.
A short description of test [5]: inhibitors of mitochondrial cytochrome c release, biochemical, purified mitochondria (AID 1603).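 Note: mouse liver mitochondria challenged with calcium chloride; signal normalized to the plate average as 100%.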 To be noted: stronger effect = lower value.
Test [6] can be described thus: inhibitors of polyQ protein aggregation (AID 1604). To be noted: polyglutamine-induced protein aggregation inhibition assay; stronger effect = higher value; tested at 2.5 µM.
Test [7] in a line: enhancers of glutamate uptake in motor neurons, MN-1 cell line (AID 1612).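 Note: tested at 1 µM final; 0% = mean of DMSO vehicle wells on each plate; positive means more glutamate uptake than control and negative means less.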 To be noted: MN-1 motor neuron cells, stronger effect = higher value.
Test [8] in a line: reducers of polyQ inclusions in PC12 cells, cell-based, NGF-treated PC12, GFPQ80 (AID 1614).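 Note: lower means fewer inclusions and 0 means no inclusions at all.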 Conditions: PC12 NGF-treated GFP-polyQ80 inclusion reduction.
Test [9] is described as follows: suppressors of polyglutamine aggregation in yeast, 75Q-TubH (AID 1616). To be noted: S. cerevisiae 75Q-TubH polyglutamine aggregation suppression; stronger effect = higher value.
Test [10] can be described thus: hESC survival regulators, cell-based (AID 493140).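 Note: cells exposed to compounds for four days before counting.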 Conditions: human embryonic stem cell survival screen; stronger effect = higher value.

Each structure is given as a SMILES string. Inconclusive results are not listed. For part of these data: Potency and affinity values are given separately. The source made the active and inactive calls. Unless noted, the rule behind the calls is not given here.

ATP-dependent translocase ABCB1 (Homo sapiens), sequence (P08183 whole entry, looked up): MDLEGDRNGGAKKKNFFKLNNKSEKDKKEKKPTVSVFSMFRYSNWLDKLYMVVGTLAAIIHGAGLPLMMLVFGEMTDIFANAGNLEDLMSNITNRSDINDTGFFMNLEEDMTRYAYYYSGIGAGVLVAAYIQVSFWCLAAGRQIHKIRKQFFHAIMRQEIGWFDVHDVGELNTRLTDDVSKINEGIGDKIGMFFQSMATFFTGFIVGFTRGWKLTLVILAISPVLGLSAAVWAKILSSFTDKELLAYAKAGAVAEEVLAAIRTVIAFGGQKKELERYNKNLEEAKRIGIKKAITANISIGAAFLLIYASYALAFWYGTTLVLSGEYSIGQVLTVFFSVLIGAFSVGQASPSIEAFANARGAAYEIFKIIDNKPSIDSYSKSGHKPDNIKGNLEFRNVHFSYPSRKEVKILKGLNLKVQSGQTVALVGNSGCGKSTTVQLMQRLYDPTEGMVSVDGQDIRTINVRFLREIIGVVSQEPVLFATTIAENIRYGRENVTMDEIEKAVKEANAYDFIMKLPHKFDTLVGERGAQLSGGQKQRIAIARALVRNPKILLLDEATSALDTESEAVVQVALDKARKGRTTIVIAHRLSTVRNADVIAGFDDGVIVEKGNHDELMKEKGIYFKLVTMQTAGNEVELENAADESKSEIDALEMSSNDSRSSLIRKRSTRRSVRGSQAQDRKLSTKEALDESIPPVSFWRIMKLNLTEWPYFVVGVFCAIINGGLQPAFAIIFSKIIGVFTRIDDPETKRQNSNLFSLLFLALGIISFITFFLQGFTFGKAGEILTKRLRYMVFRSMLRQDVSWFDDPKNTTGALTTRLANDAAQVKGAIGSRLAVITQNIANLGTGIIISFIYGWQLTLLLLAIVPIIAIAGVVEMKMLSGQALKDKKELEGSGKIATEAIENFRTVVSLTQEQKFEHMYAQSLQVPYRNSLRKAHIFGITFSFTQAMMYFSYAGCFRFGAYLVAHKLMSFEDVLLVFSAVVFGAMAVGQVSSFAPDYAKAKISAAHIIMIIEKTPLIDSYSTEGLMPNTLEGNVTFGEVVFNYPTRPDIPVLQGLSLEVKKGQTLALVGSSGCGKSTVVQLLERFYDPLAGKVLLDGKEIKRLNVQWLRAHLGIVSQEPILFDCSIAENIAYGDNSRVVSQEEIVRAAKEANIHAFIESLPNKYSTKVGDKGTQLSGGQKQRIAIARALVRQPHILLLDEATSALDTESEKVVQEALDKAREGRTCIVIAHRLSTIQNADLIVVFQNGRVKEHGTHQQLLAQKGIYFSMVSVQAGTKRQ

In general, inhibition refers to the drop in the measured response relative to a control, in per cent. Regarding `COc1ccccc1OCC(O)CO` (stereo not given), the fluorescence slope change in test [1] was 12.6% (inactive). The inhibition in test [2] is -27.7%. This compound also yielded a score in test [3] of 0.87. Moreover, in test [4], the rescue above control is -10.8. In addition, the cytochrome c release ratio in test [5] worked out at 1.15. Also, the inhibition of aggregation in [6] was 58.9%. In addition, the glutamate uptake change in test [7] is -12.9%. The compound further registered an inclusion score in test [8] of 2. Also, in [9], the aggregation suppression score was found to be 0.924. In test [10], the survival is 4.75 (inactive).

Consider `COc1cc(NS(=O)(=O)c2ccc(N)cc2)ncn1`, for which, in test [2], the inhibition was -4.01%. The compound further showed a score in test [3] of 1.09. Moreover, the rescue above control in test [4] came to 33.1. The cytochrome c release ratio in test [5] was found to be 0.96. Further, in test [6], the inhibition of aggregation amounted to 88.9%. For the same compound, the glutamate uptake change in [7] came to 2.45%. In [8], the inclusion score is 2. Further, in test [9], the aggregation suppression score worked out at 1.2. Further, the survival in test [10] is 3.67 (inactive).

For `C[n+]1ccccc1/C=N/O`, in test [2], the inhibition was 17.5%. Besides, in [3], the score stood at 1.27. In test [4], this compound registered a rescue above control of 6.93. Further, the cytochrome c release ratio in test [5] is 1.18. Further, the inhibition of aggregation in test [6] was found to be 91.3%. Also, the glutamate uptake change in test [7] was -3.95%. The same compound yielded an inclusion score in [8] of 2. Also, the aggregation suppression score in test [9] came to 1.54. In addition, the survival in [10] was 5.75 (inactive).

Take `CCN1CCCC(OC(=O)C(c2ccccc2)c2ccccc2)C1` (stereo not given): the inhibition in [2] turned out to be 7.55%. This compound yielded a score in [3] of 1.33. The rescue above control in test [4] is -11.5. Also, in test [5], the cytochrome c release ratio worked out at 1.06. In addition, the inhibition of aggregation in test [6] was 23.6%. In addition, the glutamate uptake change in [7] was 7.33%. Besides, the inclusion score in test [8] is 1.5. The aggregation suppression score in test [9] worked out at 1.15. Also, the survival in [10] is 12 (inactive).

On to `NC(=O)NC1NC(=O)NC1=O` (stereo not given), for which the inhibition in test [2] was determined as 2.28%. This compound also showed a score in test [3] of 1.2. In [4], this compound displayed a rescue above control of -1.57. The cytochrome c release ratio in test [5] worked out at 0.93. Besides, in test [6], the inhibition of aggregation came out at 74.6%. The glutamate uptake change in [7] is -8.53%. This compound also showed an inclusion score in test [8] of 2. The compound further returned an aggregation suppression score in test [9] of 0.815. Besides, the survival in test [10] was 26.8 (inactive).

In the case of `CC(=O)Nc1ccc(O)cc1`, the fluorescence slope change in [1] was 29.1% (inactive). Besides, the inhibition in [2] is -1.78%. The same compound returned a score in test [3] of 1.1. Further, in test [4], the rescue above control turned out to be 12.7. The cytochrome c release ratio in test [5] stood at 1.05. In addition, in [6], the inhibition of aggregation was found to be 74.9%. Further, the glutamate uptake change in [7] is -4.6%. For the same compound, the inclusion score in [8] came out at 2. This compound also came in with an aggregation suppression score in test [9] of 1.73. Also, the survival in test [10] was 5.25 (inactive).

Regarding `Nc1ccc(C(=O)NCC(=O)O)cc1`, the inhibition in test [2] was found to be 5.11%. This compound displayed a score in test [3] of 1.21. In test [4], this compound displayed a rescue above control of 11.2. Moreover, the cytochrome c release ratio in test [5] worked out at 1.41. For the same compound, in test [6], the inhibition of aggregation came out at 83.6%. For the same compound, the glutamate uptake change in [7] was -9.5%. Besides, the inclusion score in test [8] stood at 2. The aggregation suppression score in [9] came out at 1.33. Besides, in test [10], the survival was 1.83 (inactive).

Regarding `CCOc1ccc(NC(C)=O)cc1`, the fluorescence slope change in [1] is 5.5% (inactive). Besides, the inhibition in [2] is -10.9%. Also, the score in test [3] turned out to be 0.84. The compound also gave a rescue above control in test [4] of -2.44. In addition, in [5], the cytochrome c release ratio amounted to 0.87. Moreover, the inhibition of aggregation in [6] was -59.3%. Also, the glutamate uptake change in test [7] was -13.8%. In [8], this compound registered an inclusion score of 1.5. In [9], this compound returned an aggregation suppression score of 0.296. Also, in [10], the survival is 8.75 (inactive).

Take `NCC1CCC(C(=O)O)CC1` (stereo not given): in [1], the fluorescence slope change is 64.7% (active). Besides, the inhibition in [2] was -11.3%. This compound also came in with a score in [3] of 1.25. The compound further displayed a rescue above control in test [4] of 8.04. In addition, the cytochrome c release ratio in test [5] was found to be 0.77. Moreover, the inhibition of aggregation in test [6] amounted to 74.7%. Further, in [7], the glutamate uptake change amounted to 10.5%. Moreover, the inclusion score in test [8] stood at 2. Further, the aggregation suppression score in test [9] was determined as 1.21. Moreover, the survival in [10] is 17.8 (inactive).

Regarding `CC1CCc2cc(F)cc3c(=O)c(C(=O)O)cn1c23` (stereo not given), the fluorescence slope change in test [1] is 50.2% (active). Besides, in test [2], the inhibition amounted to 4.46%. The compound also came in with a score in test [3] of 1.12. This compound displayed a rescue above control in [4] of -5.46. For the same compound, the cytochrome c release ratio in test [5] is 1.29. Further, in test [6], the inhibition of aggregation was 44.4%. The glutamate uptake change in test [7] is 3.94%. Moreover, in [8], the inclusion score stood at 2. In test [9], the aggregation suppression score came out at 0.905. Further, the survival in [10] was 26.8 (inactive).

`OCC(O)CN1CCN(c2ccccc2)CC1` (stereo not given): in test [1], the fluorescence slope change is 54.1% (active). The inhibition in [2] is 9.99%. The compound also yielded a score in [3] of 1.44. This compound showed a rescue above control in [4] of 10.9. Also, the cytochrome c release ratio in test [5] is 0.72. In addition, the inhibition of aggregation in [6] is 68.2%. Further, in [7], the glutamate uptake change was 0.23%. In test [8], this compound showed an inclusion score of 2. Further, the aggregation suppression score in [9] is 1.04. For the same compound, the survival in [10] was 19.2 (inactive).

The record behind these values is PubChem BioAssay.
